Screens deposited in PubChem by National Center for Advancing Translational Sciences (NCATS).
mIDH1 inhibitor: qHTS for Inhibitors of mutant isocitrate dehydrogenase 1 (IDH1): qHTS | Isocitrate dehydrogenase [NADP] cytoplasmic (Homo sapiens), O75874 | Potency, µM (doses to about 76.6 µM), actives largely listed as inhibitors | IDH1-R132H enzyme, NADPH consumption, diaphorase/resazurin fluorescence | 0.093% of 390,000 active; also: nearly all actives have a fitted effect of over 65% in size
Target sequence (O75874 whole entry R132H, stated change not applied): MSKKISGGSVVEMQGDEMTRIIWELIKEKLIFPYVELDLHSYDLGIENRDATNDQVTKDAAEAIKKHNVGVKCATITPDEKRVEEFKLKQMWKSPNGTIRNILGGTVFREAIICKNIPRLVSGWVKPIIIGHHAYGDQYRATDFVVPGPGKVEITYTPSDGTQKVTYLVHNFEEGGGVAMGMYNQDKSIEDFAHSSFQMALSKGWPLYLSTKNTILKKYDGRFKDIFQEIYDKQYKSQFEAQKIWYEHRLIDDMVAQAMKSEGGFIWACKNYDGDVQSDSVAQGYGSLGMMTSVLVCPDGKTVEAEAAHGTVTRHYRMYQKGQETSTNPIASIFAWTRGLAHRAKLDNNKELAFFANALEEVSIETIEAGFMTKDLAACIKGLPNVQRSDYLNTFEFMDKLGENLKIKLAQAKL
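IDH1-R132H (0.5 ug/mL) preincubated 30 min with compound, then NADPH (0.016 mM) and alpha-KG (2 mM) added; 80 min at RT, pH 7.5. Remaining NADPH coupled via diaphorase/resazurin to fluorescence (540/590 nm); concentration-response curves normalized to no-enzyme control.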
Nrf2 inh: Nrf2 qHTS screen for inhibitors; A549 ARE-Fluc reporter, luciferase luminescence, 18-24 h; Potency, µM (series often up to 46 µM), usual class: inhibitors; 2.1% of 360,000 active; AID 504444, 2011; also: nearly all actives have a fitted effect of over 60% in size
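A549 ARE_Fluc cells, 5000/well, 5% FBS OPTI-MEM; compounds in dose-response, 18-24 h at 37 °C/5% CO2; CellTiter-Fluor viability read (Ex 405/Em 525), then BugLite luciferase luminescence = Nrf2 activity.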
TrxR1 substrate: qHTS Assay for Substrates of Mammalian Selenoprotein Thioredoxin Reductase 1 (TrxR1): qHTS; 0.01% of 390,000 active; Potency, µM (series often up to 114 µM); purified TrxR1 substrate turnover, NADPH consumption readout; AID 588456, 2011; also: nearly all actives have a fitted effect of over 50% in size
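Rat TrxR1, dispensed at 90 nM, was prereduced with 400 uM NADPH (final) for 5 min at ~22 deg C, then incubated with compound 15 min before 400 uM selenite. A first-read NADPH fluorescence drop versus no-compound background flagged substrates.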
Mito fusion act: qHTS Assay for Small Molecule Inhibitors of Mitochondrial Division or Activators of Mitochondrial Fusion | S. cerevisiae fusion-defective mutant growth rescue, CellTiterGlo 48 h | Potency, µM (top dose mostly 46.1 µM), actives largely listed as activators | 0.23% of 320,000 active | AID 485298, 2010; also: nearly all actives have a fitted effect of over 45% in size
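Read-out: ATP-based luminescence (CellTiterGlo, 10 min ambient) reporting growth of fusion-defective ts yeast after 48 hours at 37C on glycerol/ethanol YPEG medium in the presence of compound.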
A549 viability: Nrf2 qHTS screen for inhibitors: counterscreen for cytotoxicity | A549 ARE-Fluc cells, CellTiter-Fluor viability, 18-24 h | Potency, µM (doses to about 46 µM), hits mostly inhibitors | 0.16% of 390,000 active | AID 504648, 2011
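Cytotoxicity counterscreen: CellTiter-Fluor fluorescence was measured in A549 ARE_Fluc cells after 18-24 h of compound exposure in a concentration series. The subsequent BugLite luminescent read reports ARE-luciferase activity.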
rTrxR1 inhibitor: qHTS Assay for Inhibitors of Mammalian Selenoprotein Thioredoxin Reductase 1 (TrxR1): qHTS. recombinant rTrxR1, NADPH fluorescence consumption, selenite substrate. AID 588453, 2011. Potency, µM (highest dose often 114 µM), hits mostly inhibitors. 1% of 390,000 active; also: nearly all actives have a fitted effect of over 65% in size
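Rat TrxR1 (90 nM in the dispensed reagent) was pre-reduced with 400 uM NADPH for 5 min at room temperature, then incubated with compound for 15 min. After 400 uM selenite was added, NADPH fluorescence (Ex 340/Em 450 nm) was followed for 8 min.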
A number is an active result; n = inactive; u = inconclusive; x = not tested or not shown; ! = not confirmed by another sample; [ ] = dose if it differs, or a comment. This is a sample that favours compounds with a hit; in the whole collection about 3.1% have one here. Calls follow the shape of the dose curve; as a rule, active = well fitted curve in the direction sought with a large enough effect; inconclusive = small, poorly fitted or top-dose-only effect, or another doubt; inactive = no such curve, though single readings can be large; an effect the other way counts as inactive or inconclusive.

SMILES	mIDH1 inhibitor	Nrf2 inh	TrxR1 substrate	Mito fusion act	A549 viability	rTrxR1 inhibitor
CCCCCCCCCCCCCCCC[N+](C)(C)CCN(Cc1ccc(OC)cc1)c1ncccn1	n	20.6µM	n	n	u	n
COC(=O)C1=C(C)NC2=C(C(=O)CCC2)C1c1cn(Cc2ccc(Cl)cc2Cl)nc1-c1ccccc1 (stereo unspecified)	n	26µM	n	n	u	n
Cc1ccc2oc(C(=O)Nc3c(C(=O)Nc4cccc(Cl)c4)oc4ccccc34)cc(=O)c2c1	n	n	n	x	n	n
O=C(Nc1cccc(F)c1)C1CCCN(C(=O)c2ccc(Cl)cc2)C1 (stereo unspecified)	n	7.3µM	n	n	n	n
COc1ccccc1N1CSC2=C(C#N)C(c3ccc(SC)cc3)CC(=O)N2C1 (stereo unspecified)	n	n	n	n	n	13µM
Cc1ccc(/C=C/C(=O)Nc2cc(=O)n(C)c(=O)n2C)o1	n	n	n	n	n	7.9µM
COc1ccc(NC(=S)Nc2ccc(Oc3ccccc3)cc2)cc1	n	23µM	n	n	n	n
O=C(C[n+]1cc(Br)cc(Br)c1)c1ccc2c(c1)CCCC2	x	x	n[0.0914 µM]	x	x	n
Cc1ccc(CNC(=O)C2CCC(=O)N(CC3CCCCC3)C2)o1 (stereo unspecified)	n	n	n	n	n	50µM
O=C(CSc1ccc(Cl)cc1)NC1CCCC1	n	u	n	n	n	n
O=C(C1COc2ccccc2O1)N1CCN(Cc2ccc(Br)cc2F)CC1 (stereo unspecified)	n	u	n	11µM	n	n
O=C(O)/C=C/C(=O)Nc1ccc(N2CCOCC2)nc1N1CCOCC1	n	n	n	n	n	16µM
Cc1ccc(C(=O)N2CCCC(C(=O)c3ccc(Oc4ccccc4)cc3)C2)cn1 (stereo unspecified)	n	16.4µM	n	n	u	n[11.4 µM]
CN(C)/C=C/c1oc2ccc(O)cc2c1[N+](=O)[O-]	n	u	n	n	16µM	n
CCN(CC)c1ccc(NC(=O)C2CCCN(S(=O)(=O)c3cnc[nH]3)C2)c(C)c1 (stereo unspecified)	n	23µM	n	n	n	n
N=c1c2c(ncn1-c1ccccc1)Oc1ccc3ccccc3c1C2c1ccc2c(c1)OCO2 (stereo unspecified)	x	21µM	x	x	15µM	x
[O-]/[N+](=C\c1ccccc1)[C@@H]1CCCC[C@@H]1/[N+]([O-])=C/c1ccccc1	n	n	n	n	n	n
COc1ccc(NC(=O)c2c(-c3ccc(C)cc3)nnc3ccccc23)cc1OC	n	u	n	x	n	n
Cc1cccc(N(CC(=O)NCCSCc2ccco2)S(=O)(=O)c2ccccc2)c1	n	n	n	n	n	11µM
COc1ccccc1N1CCN(C(=O)C2CCN(S(=O)(=O)c3ccc4c(c3)CC(C)N4C(C)=O)CC2)CC1 (stereo unspecified)	n	n	n	n	n	n
COC(=O)C1=C[C@@H](C(=O)OC)[C@@H]2C3=C(C(=O)[C@]2(C)NC(=O)c2ccccc2)[C@H](C)[C@@H]2C(=O)NC(=O)[C@@H]2[C@@H]3C1	x	n	n	x	n	n
O=C(Oc1ccc(-c2cnc3ccccc3n2)cc1)c1cc([N+](=O)[O-])ccc1Cl	n	x	n	n	n	n
COC(=O)/C(=C\c1cccnc1)NC(=O)c1ccc(OCc2ccccc2)cc1	n	16.4µM	n	n	n	n
O=C(COCc1cc(-c2ccc3c(c2)OCO3)on1)Nc1cc(C(F)(F)F)ccc1Cl	n	u	n	x	n	n
CC(C)[C@H](NC(=O)N1CCn2c1nc1ccccc12)C(=O)NC1CCCCC1	n	21µM	n	n	u	n
COc1ccc(-c2noc(CSc3nnc(C)n3-c3ccc(C)c(C)c3)n2)c(OC)c1	n	n	n	x	n	n
Cc1c(C(=O)N(Cc2cccc(F)c2)C2CCS(=O)(=O)C2)oc2cc(Br)ccc12 (stereo unspecified)	n	13µM	n	x	n	n
COc1ccc(/C=C2/CCc3ccccc3C2=O)cc1OC	n	23.1µM	n	n	n	n
Cc1cc(-c2ccccc2)nc(SCC(=O)c2cccc([N+](=O)[O-])c2)n1	n	u	n	n	n[1.84 µM]	n
